PubChem BioAssay (NCATS)
Unmarked numbers belong to inactive results. Records with an inconclusive call do not appear. Entries that show only a call come without a potency. Calls of active or inactive are those of the source. Unless noted, calls come from the whole dose curve; as a rule, active = well fitted curve in the direction sought with a large enough effect; inconclusive = small, poorly fitted or top-dose-only effect, or another doubt; inactive = no such curve, though single readings can be large; an effect the other way counts as inactive or inconclusive.

Tests used:
[1] = KB-8-5-11 P-gp reporter qHTS against the NCATS DSHEA and TCM libraries (AID 1919977)
In short: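 CellTiter-Glo luminescence measured viability after ~72 h exposure (37C, 5% CO2) of KB-8-5-11 cervical adenocarcinoma cells overexpressing P-gp. Colchicine was omitted during assay. Substances were tested as titrations.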

[2] = Cell Viability - LYMP2-018 (AID 985);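 note: compound exposure lasted 24 hr at 37 °C; nearly all actives have a fitted effect of over 50% in size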
In short: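 Seed 2500 lymphoblastoid cells per well, incubate 5 hr at 37 C, add compound and incubate 24 hr at 37 C, add CellTiter-Glo, wait 30 min at room temperature, then read luminescence.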

[3] = target: Androgen receptor (Homo sapiens) (UniProt P10275); assay: qHTS assay for small molecule agonists of androgen receptor signaling (AID 588515; active = well fitted curve in the direction sought with a large enough effect in the signal ratio, with a control signal flat; the % refers to the signal ratio); settings: AR-UAS-bla HEK293, beta-lactamase ratio, agonist 16 h; active compounds read high
In short: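 Stimulation of an AR-responsive β-lactamase reporter in GripTite HEK293 cells was measured after 16 h compound exposure at 37 °C, via CCF4 fluorescence after 2 h RT. EC50 from Hill fits, normalized to R1881 at 30 nM.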

[4] = target: Androgen receptor (Homo sapiens) (UniProt P10275); assay: qHTS assay for small molecule antagonists of androgen receptor signaling (AID 588516; active = well fitted curve in the direction sought with a large enough effect in the signal ratio, with a control signal flat, not every such curve was filed as active; the % refers to the signal ratio)
In short: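 Antagonist mode: inhibition of R1881-stimulated (10 nM final) bla reporter in GeneBLAzer AR HEK 293 cells, 16 h at 37C, compounds titrated. IC50 and efficacy from Hill-equation fits of 405/460–530 nm FRET ratios.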

[5] = qHTS assay to identify small molecules that stimulate interleukin-8 (IL-8) secretion (AID 651758; active = well fitted activation curve with a large enough effect in the signal ratio; the % refers to the signal ratio)
In short: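 Quantitative HTS in THP-1 monocytic cells at 2000 cells per well, with 16 hrs compound incubation at 37 C. IL-8 in the medium was then quantified by HTRF immunoassay, read after 1-3 hrs at room temperature.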

[6] = target: Cytochrome P450 3A4 (Homo sapiens) (UniProt P08684); assay: qHTS Assay for Activators of Cytochrome P450 3A4 (AID 885); note: nearly all actives have a fitted effect of over 65% in size
In short: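 Using 20nM recombinant human CYP3A4 in potassium phosphate (200mM), substrate Luciferin-PPXE at 25uM, luminescent luciferin detection followed a 60-min RT NADPH reaction; data scaled to 57 uM ketoconazole.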

[7] = target: Thyroid hormone receptor beta (Homo sapiens) (UniProt P10828); assay: qHTS assay for small molecule agonists of thyroid hormone receptor beta signaling (AID 588545; calls by dose curve)
In short: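 Efficacy and EC50 values derive from Hill fits of qHTS titration data, normalized to 10 nM T3 and DMSO-only wells. HEK 293 reporter cells were stimulated for 18 hrs at 37 C, with beta-lactamase activity measured by CCF4 fluorescence.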

Sequence of Cytochrome P450 3A4 (Homo sapiens) (P08684 whole entry, looked up): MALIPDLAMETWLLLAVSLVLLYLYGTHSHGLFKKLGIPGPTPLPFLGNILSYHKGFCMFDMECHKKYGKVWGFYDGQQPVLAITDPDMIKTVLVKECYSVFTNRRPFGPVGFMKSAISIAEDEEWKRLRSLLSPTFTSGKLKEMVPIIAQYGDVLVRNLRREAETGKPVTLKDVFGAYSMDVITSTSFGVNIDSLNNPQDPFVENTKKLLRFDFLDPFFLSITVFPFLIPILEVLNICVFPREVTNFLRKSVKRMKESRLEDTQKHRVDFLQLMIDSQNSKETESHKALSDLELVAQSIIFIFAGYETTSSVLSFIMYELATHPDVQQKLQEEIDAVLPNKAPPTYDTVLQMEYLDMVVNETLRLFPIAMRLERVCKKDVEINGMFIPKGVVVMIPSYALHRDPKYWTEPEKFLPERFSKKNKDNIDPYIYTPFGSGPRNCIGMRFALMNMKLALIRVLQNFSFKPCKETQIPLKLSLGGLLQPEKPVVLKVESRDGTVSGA
Sequence of Thyroid hormone receptor beta (Homo sapiens) (P10828 whole entry, looked up): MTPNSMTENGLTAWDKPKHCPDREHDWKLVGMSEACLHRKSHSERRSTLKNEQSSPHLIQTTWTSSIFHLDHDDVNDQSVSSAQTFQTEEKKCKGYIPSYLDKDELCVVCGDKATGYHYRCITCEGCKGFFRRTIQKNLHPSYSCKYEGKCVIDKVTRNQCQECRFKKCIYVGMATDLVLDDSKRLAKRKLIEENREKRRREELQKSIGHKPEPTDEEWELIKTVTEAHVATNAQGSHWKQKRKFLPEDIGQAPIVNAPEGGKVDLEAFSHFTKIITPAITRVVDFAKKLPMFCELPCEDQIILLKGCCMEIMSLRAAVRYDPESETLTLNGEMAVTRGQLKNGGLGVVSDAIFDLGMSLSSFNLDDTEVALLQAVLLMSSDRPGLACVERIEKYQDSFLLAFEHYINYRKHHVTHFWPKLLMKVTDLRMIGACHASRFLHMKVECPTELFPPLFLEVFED
Sequence of Androgen receptor (Homo sapiens) (P10275 whole entry, looked up): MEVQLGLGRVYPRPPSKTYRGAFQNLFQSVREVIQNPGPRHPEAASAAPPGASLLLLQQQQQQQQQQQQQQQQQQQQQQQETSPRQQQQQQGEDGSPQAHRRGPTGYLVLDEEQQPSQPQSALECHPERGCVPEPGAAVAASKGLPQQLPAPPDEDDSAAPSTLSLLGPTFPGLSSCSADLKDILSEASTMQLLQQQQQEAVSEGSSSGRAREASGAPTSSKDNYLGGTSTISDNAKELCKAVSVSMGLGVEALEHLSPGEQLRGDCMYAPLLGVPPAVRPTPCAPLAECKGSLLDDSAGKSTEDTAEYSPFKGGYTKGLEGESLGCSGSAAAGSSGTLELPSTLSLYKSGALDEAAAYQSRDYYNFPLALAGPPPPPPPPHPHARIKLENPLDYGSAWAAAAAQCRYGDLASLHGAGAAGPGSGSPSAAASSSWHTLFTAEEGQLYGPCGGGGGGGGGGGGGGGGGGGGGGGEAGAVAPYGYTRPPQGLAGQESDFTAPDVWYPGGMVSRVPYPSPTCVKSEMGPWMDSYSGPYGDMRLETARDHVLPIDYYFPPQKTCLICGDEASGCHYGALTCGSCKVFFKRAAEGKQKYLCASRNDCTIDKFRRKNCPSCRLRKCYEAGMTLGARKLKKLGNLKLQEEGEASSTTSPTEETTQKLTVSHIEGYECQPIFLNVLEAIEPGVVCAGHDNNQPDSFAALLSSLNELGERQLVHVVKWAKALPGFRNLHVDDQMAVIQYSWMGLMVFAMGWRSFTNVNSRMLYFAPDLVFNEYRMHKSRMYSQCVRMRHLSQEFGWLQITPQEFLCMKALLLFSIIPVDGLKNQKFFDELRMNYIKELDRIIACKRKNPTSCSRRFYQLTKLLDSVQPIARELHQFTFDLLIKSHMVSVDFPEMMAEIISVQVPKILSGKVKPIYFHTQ

SMILES: CC(C)=CCC[C@](C)(OC1OC(COC2OCC(O)C(O)C2O)C(O)C(O)C1O)[C@H]1CC[C@]2(C)[C@@H]1[C@H](O)C[C@@H]1[C@@]3(C)CC[C@H](OC4OC(CO)C(O)C(O)C4OC4OC(CO)C(O)C(O)C4O)C(C)(C)[C@@H]3CC[C@]12C (stereo not given in full)
- Potency [1]: inactive

SMILES: Cc1ccc2ccccc2c1
- Potency [2]: inactive
- activation [3]: 23%
- Potency [4]: inactive

SMILES: COc1cc(/C=C/c2ccccc2)oc(=O)c1
- Potency [1]: inactive

SMILES: C=C(C)C#N
- Potency [2]: inactive

SMILES: c1ccc(OP(Oc2ccccc2)Oc2ccccc2)cc1
- Potency [5]: inactive

SMILES: C=CC(C)=O
- Potency [2]: inactive

SMILES: CCCCOCCOP(=O)(OCCOCCCC)OCCOCCCC
- Potency [6]: inactive
- Potency [2]: inactive

SMILES: O=[N+]([O-])c1cccc2ccccc12
- outcome [7]: inactive

SMILES: OCC1CO1 (stereo not given)
- Potency [2]: inactive

SMILES: CCOc1ccc(N)cc1
- Potency [2]: inactive
- Potency [5]: inactive

SMILES: Cc1ccc(O)c(C)c1
- Potency [2]: inactive

SMILES: C=CC(=O)OCC
- Potency [2]: inactive

SMILES: Clc1ccc2ccccc2c1
- activation [3]: 11.2%
- Potency [4]: inactive
- outcome [7]: inactive

SMILES: O=C(Cl)/C=C/C(=O)Cl
- Potency [2]: inactive
- activation [3]: 8.8%
- Potency [4]: inactive

SMILES: C=CC(=C)C
- outcome [7]: inactive

SMILES: Cc1ccc([N+](=O)[O-])cc1C
- outcome [7]: inactive
- Potency [5]: inactive

SMILES: CC(C)(OO)c1ccccc1
- outcome [7]: inactive

SMILES: C=CC(N)=O
- Potency [2]: inactive
- Potency [5]: inactive

SMILES: CCSC(=O)Cl
- activation [3]: 5.7%
- Potency [4]: inactive
- outcome [7]: inactive

SMILES: ClC(Cl)=C(Cl)C(Cl)=C(Cl)Cl
- Potency [2]: inactive
- outcome [7]: inactive
- Potency [5]: inactive

SMILES: BrCCBr
- outcome [7]: inactive

SMILES: CC(C)(c1ccccc1)c1ccc(O)cc1
- Potency [6]: inactive
- Potency [2]: inactive
- outcome [7]: inactive
- Potency [5]: inactive

SMILES: C[N+](C)(C)Cc1ccccc1
- Potency [2]: inactive
- Potency [5]: inactive

SMILES: c1nc[nH]n1
- Potency [6]: inactive

SMILES: Nc1ccccc1Cl
- Potency [2]: inactive
- activation [3]: 9.37%
- outcome [7]: inactive
